experiment: E. coli acrAB mutant growth effects, primary screen, E. coli filamentation inducers, strain DRC39, OD650, 48 h (AID 1179);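 further: screen aims at cell division blockers that make cells filament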; details: E. coli DRC39 delta-acrAB growth, higher = more signal, called active from +8 up or from −8 down

z-score, inactive:
COCCOC(=O)N1C(=O)[C@@]2(c3cc(C#CCNC(N)=O)ccc31)[C@H](C(=O)N1CCc3cc(OC)c(OC)cc3C1)[C@H]1C(=O)O[C@H](c3ccccc3)[C@H](c3ccccc3)N1[C@@H]2c1ccc(OCCO)cc1 0.781
CCOC(=O)C1=CC[C@@H](c2ccccc2)N(S(=O)(=O)c2ccc(C)cc2)[C@H]1C(=O)OCC 0.237
O=C(CS)NCCCCCCNC(=O)[C@@H]1C[C@@H]2C(=O)N3CCC[C@H]3C(=O)N2[C@@H]1c1ccc(O)cc1 -0.313
CCOC(=O)C1=CCC(c2ccc([N+](=O)[O-])cc2)N(S(=O)(=O)c2ccc(C)cc2)C1 (stereo unspecified) -0.418
COCCOC(=O)N1C(=O)[C@@]2(c3cc(C#CCNC(N)=O)ccc31)[C@H](c1ccc(O)cc1)N1[C@H](c3ccccc3)[C@H](c3ccccc3)OC(=O)[C@H]1[C@@H]2C(=O)Nc1nc2ccccc2s1 2.74
O=c1cccc(CCc2ccccc2)o1 -0.608
O=C1N(CCS(=O)(=O)c2ccccc2)Cc2ccccc2[C@H]2OC(c3ccc(OCCCO)cc3)=N[C@@]12CCS(=O)(=O)c1ccccc1 1.09
CN(C)C(=O)[C@@]1(CCC(=O)OC(C)(C)C)N=C(c2ccc(OCCCO)cc2)O[C@H]1c1ccccc1 -0.353
O=C1C2C=CC(C(O)c3ccc(-c4ccccc4)s3)N(n3cnnc3)C2C(=O)N1Cc1ccccc1 (stereo unspecified) -0.0301
CC(C)C(O)C1C=CC2C(=O)N(c3ccccc3)C(=O)C2N1Nc1ccc(C#N)cc1 (stereo unspecified) 0.0323
COC(=O)c1ccc(C(O)C2C=CC3C(=O)N(C)C(=O)C3N2NC(=O)OC(C)(C)C)o1 (stereo unspecified) -0.757
CCOC(=O)C1=C[C@@H](CC)N(S(=O)(=O)c2ccc(C)cc2)[C@H]1c1ccccc1 -0.604
COC(=O)[C@@]1(Cc2ccccc2)[C@H]2c3cc(C(=O)N(C)C)n(Cc4c(-c5ccccc5)noc4C)c3C[C@H]2CN1C(=O)c1ccccc1 -0.971
COCCOC(=O)N1C(=O)[C@@]2(c3cc(C#CCNC(N)=O)ccc31)[C@H](c1ccccc1OCCO)N1[C@H](c3ccccc3)[C@H](c3ccccc3)OC(=O)[C@H]1[C@@H]2C(N)=O -0.375
CC(C)N1C(=O)[C@@]2(c3ccc([N+](=O)[O-])cc3)CC(=O)N(CC34CC5CC(CC(C5)C3)C4)[C@@H]2c2ccc(CO)cc21 0.0457
CC(=O)NCCCC[C@@H]1NC(=O)[C@@H]2C[C@H](C(=O)NCCCCN(C)C)[C@H](c3ccc(O)cc3)N2C1=O 1.51
Cc1ccccc1C(O)C1C=CC2C(=O)N(C)C(=O)C2N1N1CCCCC1 (stereo unspecified) -0.495
CCOC(=O)C[C@H]1[C@H](OC(=O)c2ccc(C(=O)c3ccccc3)cc2)[C@@H](NC(=O)C2CCCCC2)c2cc(OCCCO)ccc2N1C(=O)c1ccccc1 -0.549
COc1ccc([Si](C)(C)[C@@H]2[C@@H](CC(=O)N3CCC[C@H]3CO)O[C@]3(C(=O)N(C)c4c(Br)cc(C)cc43)[C@H]2C)cc1 0.0205
COC(=O)[C@@]1(Cc2ccc(F)cc2)[C@H]2c3cc(C(=O)N4CCCC4)n(Cc4cccc5ccccc45)c3C[C@H]2CN1C(=O)c1ccccc1 -0.974
C=CC(COC(C)=O)NS(=O)(=O)c1ccc(Br)cc1 (stereo unspecified) -1.05
CC(C)(C)OC(=O)CC[C@@]1(C(=O)O)N=C(c2ccc(OCCCO)cc2)O[C@@H]1c1ccccc1N=[N+]=[N-] 0.367
CCOC(=O)C1=CCC(c2ccc(C#N)cc2)N(S(=O)(=O)c2ccc(C)cc2)C1 (stereo unspecified) 0.435
O=C1OCCC=C[C@H]2OC34C=CCN(Cc5ccccc5)C(=O)[C@H]3N(CCCO)C(=O)[C@@H]4C12 (stereo partly specified) 0.129
O=C1OCC=C[C@H]2OC34C=CCN(c5ccc(Cl)cc5)C(=O)[C@H]3N(CCCCCCO)C(=O)[C@@H]4[C@@H]12 (stereo partly specified) 0.916
COC(=O)C(CC#Cc1ccc2c(c1)[C@]1(C(=O)N2)[C@H](c2ccc(OCCO)cc2)N2[C@H](c3ccccc3)[C@H](c3ccccc3)OC(=O)[C@H]2[C@@H]1C(=O)NC[C@H](O)c1ccccc1)C(=O)OC 0.869

Reference: PubChem BioAssay
